High-throughput results: PubChem, National Center for Advancing Translational Sciences (NCATS)
Sampled rows, rich in hits. Any-hit rate of the full collection: about 7.4%.
SMN2 splice enh: qHTS Assay for Enhancers of SMN2 Splice Variant Expression; 210,000 tested, 2.8% active; AID 1458, 2008; Potency, µM (highest dose often 46.1 µM), inactives show top-dose activity change, positive = activation, hits mostly activators; HEK293 SMN2-luciferase splicing reporter, luminescence, 30-36 h; note: % of control where 0% means no effect; nearly all actives have a fitted effect of over 55% in size
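HEK293 cells carry an SMN2 minigene-luciferase reporter in which exon 7 inclusion puts luciferase in frame. Cells were seeded at 2000 cells/well, attached for 10-12 hours, then exposed to compounds for 30-36 hours at 37C before ONE-Glo luminescence.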
FLuc modulator: qHTS profiling assay for firefly luciferase inhibitor/activator using purifed enzyme and Km concentrations of substrates (counterscreen for miR-21 project); Luciferin 4-monooxygenase (Photinus pyralis), P08659; purified FLuc, Km substrates, luminescence inhibition; Potency, µM (top dose mostly 57.5 µM), for inactives: top-dose activity change, negative = inhibition, actives largely listed as inhibitors; 360,000 tested, 6.9% active;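 note: plate controls were vehicle for no effect and reference inhibitor for full effect; nearly all actives have a fitted effect of over 55% in size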
Target sequence (P08659 whole entry, looked up): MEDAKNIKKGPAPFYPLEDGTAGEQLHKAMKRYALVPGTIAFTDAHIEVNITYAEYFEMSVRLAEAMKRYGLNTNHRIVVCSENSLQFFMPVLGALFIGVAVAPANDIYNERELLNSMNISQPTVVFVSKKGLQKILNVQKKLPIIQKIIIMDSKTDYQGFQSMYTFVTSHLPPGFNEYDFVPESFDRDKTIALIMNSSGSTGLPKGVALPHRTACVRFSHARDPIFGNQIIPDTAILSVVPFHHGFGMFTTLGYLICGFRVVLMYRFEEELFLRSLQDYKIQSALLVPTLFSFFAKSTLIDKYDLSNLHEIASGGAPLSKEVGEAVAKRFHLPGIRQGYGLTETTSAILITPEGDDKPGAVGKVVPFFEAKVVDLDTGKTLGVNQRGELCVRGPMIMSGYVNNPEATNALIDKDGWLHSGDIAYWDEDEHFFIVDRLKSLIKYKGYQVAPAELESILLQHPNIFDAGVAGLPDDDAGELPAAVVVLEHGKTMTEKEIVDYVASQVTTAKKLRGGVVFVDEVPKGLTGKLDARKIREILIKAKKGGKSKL
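Purified P. pyralis luciferase, 10 nM final, with Km-level 10 uM D-luciferin and 10 uM ATP in 50 mM Tris acetate pH 7.5, 10 mM Mg acetate, 0.01% Tween-20, 0.05% BSA; 6-point qHTS titration about 60 µM downward; luminescence read.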
NPC1 promoter act: qHTS Assay for NPC1 Promoter Activators. Potency, µM (series often up to 9.22 µM), inactives show at the top dose activation, actives largely listed as activators. Huh7 NPC1 promoter luciferase reporter, 24 h. AID 485313, 2010. 320,000 tested, 2.4% active; note: % of control where 0% means no effect; nearly all actives have a fitted effect of over 60% in size
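Huh7 cells stably carrying NPC1 promoter–luciferase, plated in Opti-MEM with 10% FBS for 2 h, were exposed to compound in DMSO for 24 h at 37 °C; luciferase reagent was added for 10 min and luminescence read.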
ELG1 genotoxic: qHTS screen for small molecules that induce genotoxicity in human embryonic kidney (HEK293T) cells expressing luciferase-tagged ELG1; HEK293T ELG1-luciferase reporter, luminescence, 16 h; Potency, µM (highest dose often 46 µM), inactives show top-dose activity change, positive = activation, most hits filed as activators; AID 504466, 2011; 330,000 tested, 1.3% active; note: % of control where 0% means no effect; nearly all actives have a fitted effect of over 60% in size
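HEK293T cells expressing luciferase-tagged ELG1 were treated with compound or DMSO for 16 hr at 37°C. Luciferase activity was then read after 30 min with ONE-Glo at room temperature; rising signal flags genetic stress.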
Rab9 prom act: qHTS Assay for Rab9 Promoter Activators; Huh7 Rab9 promoter-luciferase reporter, luminescence, 24 h; Potency, µM (series often up to 9.22 µM), for the others: at the highest dose activation, negative = inhibition, hits mostly activators; 320,000 tested, 2.8% active; AID 485297, 2010; note: % of control where 0% means no effect; nearly all actives have a fitted effect of over 60% in size
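Luminescence read-out: Huh7 cells stably expressing Rab9-luciferase, treated 24 h with compound at 37 °C, then lysed with luciferase reagent for 10 min at ambient before reading.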
* hit, by the source's call; ? = inconclusive; . = not tested or not shown; [ ] = dose if it differs, or a comment. Calls come from the whole dose curve; as a rule, active = well fitted curve in the direction sought with a large enough effect; inconclusive = small, poorly fitted or top-dose-only effect, or another doubt; inactive = no such curve, though single readings can be large; an effect the other way counts as inactive or inconclusive. Potency is the fitted concentration of half-maximal effect.

SMILES	SMN2 splice enh	FLuc modulator	NPC1 promoter act	ELG1 genotoxic	Rab9 prom act
COc1ccc(-c2csc(=Nc3ccccc3)n2CCO)cc1	-71%	17µM*	21%	?	-5%
Cc1ccc(C(=O)N2c3ccc(C)cc3C(C)(c3ccccc3)CC2(C)C)cc1 (configuration not stated)	-27%	-4%	.	.	.
c1ccc2cc(OCc3nc4ccccc4[nH]3)ccc2c1	2.8µM*	1.9µM*	2.2µM*	?	2µM*
Cc1ccc(Nc2ncnc3c2nc2n3CCCC2)c(Br)c1	.	3.8µM*	.	.	.
O=C(O)c1ccccc1-c1ccc(/C=c2\sc3nc4cc(Br)cnc4n3c2=O)o1	3%	-16%	0%	2%	-2%
Cc1ccc(Cn2ncc3c(NCCN(C)C)ncnc32)cc1	.	3%	-4%	1%	-2%
CCN(Cc1ccccc1)S(=O)(=O)c1ccc(F)c(C(=O)Nc2cc(C(F)(F)F)ccc2Cl)c1	.	-7%	.	.	.
COc1ccc(C(=O)Nc2nc3n(n2)C(c2ccc(Cl)cc2)C=C(c2ccccc2)N3)cc1OC (configuration not stated)	-3%	?	.	.	.
Cc1ccc(-n2ncc(Cl)c2C(=O)NC2CC2)cc1	.	11µM*	3.2µM*	?	1.8µM*
COc1ccc(NC(=O)Cn2cnc3ccc(S(=O)(=O)N4CCC(C)CC4)cc3c2=O)cc1OC	-5%	2%	.	.	.
COc1ccc(C2=C(C)C(=O)N(Cc3ccc(C(=O)NCc4cccc(C)c4)cc3)S2(=O)=O)cc1	.	-6%	.	.	.
CCOC(=O)c1c(N)sc(C(=O)Nc2ccc3c(c2)OCO3)c1C	-43%	0.43µM*	0.32µM*	0.37µM*	0.1µM*
COc1ccccc1N1CCN(/N=C/c2ccc(C(=O)O)cc2)CC1	.	2.7µM*	1µM*	?	0.71µM*
CCC(=O)NCCc1nc2cc(NC(=O)Nc3ccccc3)ccc2n1C	.	5.4µM*	1.1µM*	?	1.6µM*
O=C(Nc1ccc2cn[nH]c2c1)c1ccccc1F	11µM*	9.5µM*	2.2µM*	?	2µM*
COc1cc2c(cc1OC)C(c1ccc(F)cc1)N(c1ccccc1)C(=O)C2 (configuration not stated)	2%	-6%	.	.	.
N#C/C(=N\Nc1ccc([N+](=O)[O-])cc1)C(N)=S	.	17µM*	24%	-15%	20%
CCOc1ccc(C(=O)Nc2c(C(N)=O)oc3ccccc23)cc1	-2%	11µM*	14%	1%	17%
COc1ccc(NC(=O)C2CCCN(c3ncccn3)C2)cc1 (configuration not stated)	.	17µM*	?	?	2.8µM*
CCc1ccc(-n2c(=O)c3cccnc3n2CC(=O)N(CC)c2cccc(C)c2)cc1	.	5%	.	.	.
Cn1c(=O)c2c(ncn2CCSS(=O)(=O)O)n(C)c1=O	-7%[9.22 µM]	.	.	.	.
CC(C)c1nc(N(C)S(C)(=O)=O)nc(-c2ccc(F)cc2)c1/C=C/C(O)CC(O)CC(=O)O (configuration not stated)	-5%	.	.	.	.
COC(=O)/C(Cc1cc(Br)c(OC)c(Br)c1O)=N/O	13%	.	.	.	.
COc1cccc(C2C(C(=O)c3cc4ccccc4o3)=C(O)C(=O)N2CCN2CCOCC2)c1 (configuration not stated)	.	0%	6%	2%	4%
Cc1nn(CC(=O)NCc2cccc(F)c2)c(=O)c2c(C)n(-c3ccc(Cl)cc3)nc12	.	0%	.	.	.
SMILES	SMN2 splice enh	FLuc modulator	NPC1 promoter act	ELG1 genotoxic	Rab9 prom act
Cc1cccc(-n2ncc(C(=O)N3CCN(C4CCCCC4)CC3)c2C2CCN(C(=O)OC(C)(C)C)CC2)c1	.	-1%	.	.	.
Fc1cc(Br)ccc1NC(=S)Nc1ccccc1	18µM*	19µM*	?	9%	?
Cc1ccc2nc(-c3ccccc3)cc(C(=O)N(C)CC(=O)Nc3ccccc3Br)c2c1	.	17µM*	1%	-10%	-1%
COCCn1c(C)cc(C2=NNC(=Nc3ccccc3F)SC2)c1C	-31%	0.54µM*	?	?	0%
O=C(O)CCN1C(=S)CSC1=S	-10%[9.22 µM]	.	.	.	.
Cc1ccc(-c2cn3nc(C)c(C)nc3n2)cc1	0.5µM*	0.67µM*	?	?	0.18µM*
COc1ccc(CCNc2ncnc3c2c(C)c(C)n3CCO)cc1OC	.	?	-16%	-9%	-5%
Cn1c(-c2ccccc2)cnc1SCc1nc2ccccc2c(=O)[nH]1	2.5µM*	6µM*	2.8µM*	2.1µM*	1.4µM*
COc1ccc(-c2cccc(C(=O)Nc3ccc(C)cc3)c2)cc1	-1%	-18%	-4%	0%	3%
CC(C)CC(=O)Nc1ccc2nn(-c3ccccc3)nc2c1	6.3µM*	2.7µM*	1.6µM*	?	1.6µM*
Cc1ccc(C)c(Cn2c(=O)n(Cc3ccccc3)c(=O)c3sc4ccccc4c32)c1	-9%	0%	.	.	.
CSc1ccccc1OCc1cc(C(=O)N2CCSCC2)no1	.	?	2.2µM*	-4%	1.4µM*
COc1ccc(S(=O)(=O)CC(=O)Nc2nnc(C(F)(F)F)s2)cc1	.	6%	-3%	-2%	7%
c1ccc2nc(-c3ccc4c(c3)OCO4)ccc2c1	13µM*	0.95µM*	0.56µM*	2.6µM*	0.32µM*
CC(=O)c1c(C)[nH]c(C(=O)Nc2cccnc2)c1C	21%	0%	3%	4%	-2%
O=C(Cn1nnc(-c2cccc(C(F)(F)F)c2)n1)N1CCOCC1	-3%	2%	-5%	4%	5%
O=C(CC(=O)c1ccccc1)c1ccccc1	13µM*	.	.	.	.
O=C(Nc1ncccc1O)c1ccc2c(c1)OCCO2	.	15µM*	3.5µM*	21µM*	2.5µM*
O=C(N/N=C/c1ccc(OC(=O)c2ccco2)cc1)c1ccccn1	.	2.7µM*	2.8µM*	?	1.8µM*
CS(=O)(=O)N1CCC2(CCN(C(c3ccccc3)c3ccccc3)CC2)CC1	-16%	.	.	.	.
CCOC(=O)c1cnn(-c2ccccc2)c1NC(=O)c1cccs1	5%	9%	-1%	-2%	-4%
CCCc1[nH]n(-c2nc3ccccc3s2)c(=O)c1C=NCC1CCCO1 (configuration not stated)	-7%	-18%	6%	2%	14%
Cc1ccc(-c2noc(-c3cc4ccccc4oc3=O)n2)cc1	-7%	6µM*	25%	?	21%
COc1ccc2c(c1OC)C(=O)OC2Nc1nc(-c2ccc(-c3ccccc3)cc2)cs1 (configuration not stated)	2.2µM*	1.3µM*	0.71µM*	3.3µM*	0.71µM*
Cc1cc(F)ccc1NC(=O)CCc1c(C)nn(-c2ccc(N3CCCCC3)nn2)c1C	.	?	-3%	-5%	0%
Cc1c(C(=O)Nc2nc(-c3ccc(F)cc3)ns2)oc2ccc(Br)cc12	-8%	-2%	.	.	.
CNc1oc(/C=C/c2ccccc2)nc1C#N	11µM*	2.7µM*	?	?	3.2µM*
c1cncc(CNc2nc(-c3cccnc3)nc3ccccc23)c1	.	4%	0%	-10%	0%
O=[N+]([O-])c1cccc(-c2nc(-c3ccncc3)no2)c1	17%	?	?	?	?
